Screens from PubChem BioAssay.
Compounds with a hit are over-represented: about 12% of the library has one in this group of screens.
G9a block = qHTS Assay for Inhibitors of Histone Lysine Methyltransferase G9a; Histone-lysine N-methyltransferase EHMT2 (Homo sapiens), Q96KQ7; G9a H3K9 monomethylation, AlphaScreen, 2 h; Potency, µM (series often up to 102 µM), for the others: top-dose activity, negative = inhibition, hits mostly inhibitors; 350,000 compounds, 8.8% hits; AID 504332, 2011; further: on the % scale 0 is the no-effect control and ±100 the full control effect; nearly all actives have a fitted effect of over 75% in size
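AlphaScreen detection with an anti-monomethyl H3K9 antibody quantified product after a 2 h room-temperature reaction containing 500 nM biotinylated H3K9 peptide, 20 µM SAM and 20 nM enzyme, which had been preincubated 15 min with compound.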
BAZ2B block = qHTS Assay for Inhibitors of BAZ2B; Bromodomain adjacent to zinc finger domain protein 2B (Homo sapiens), Q9UIF8; AlphaScreen BAZ2B-H3K14Ac peptide displacement; Potency, µM (titrated, usually from 114 µM), for the others: top-dose activity change, negative = inhibition, most hits filed as inhibitors; 360,000 compounds, 4.4% hits; AID 504333, 2011; further: on the % scale 0 is the no-effect control and ±100 the full control effect; nearly all actives have a fitted effect of over 60% in size
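Inhibition is scored as reduced AlphaScreen emission. The BAZ2B/b-H3(5-23)K14Ac complex (50 nM each) in PBS pH 7.4, 0.01% Tween-20 meets compound (up to 110 uM) for 30 min at RT before bead addition.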
HP1b binding inh = HTS for Inhibitors of HP1-beta Chromodomain Interactions with Methylated Histone Tails; Potency, µM (highest dose often 114 µM), for inactives: top-dose activity change, negative = inhibition, usual class: inhibitors; AID 540317, 2011; 390,000 compounds, 0.56% hits; Chromobox protein homolog 1 (Homo sapiens), P83916; AlphaScreen HP1-beta / biotin-H3K9me3 peptide binding; further: nearly all actives have a fitted effect of over 70% in size
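Compound inhibition of the preformed complex between 50 nM HP1-beta and 50 nM biotinylated H3K9me3 peptide was read by AlphaScreen. Buffer was PBS pH 7.4 with 0.01% Tween-20. Incubations ran 30 min at room temperature, with 10 ug/mL donor/acceptor beads.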
Sfp PPTase inh = qHTS Assay for Inhibitors of Bacillus subtilis Sfp phosphopantetheinyl transferase (PPTase); 4'-phosphopantetheinyl transferase ffp (Bacillus subtilis), Q9F4F7; Biochemical Sfp PPTase activity, qHTS; Potency, µM, inactives show largest response in the series, negative = inhibition, hits mostly inhibitors; 310,000 compounds, 3.5% hits; AID 1490, 2009;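 further: the enzyme is Sfp with the accession as filed and its product quenches rhodamine fluorescence; 0% = enzyme reaction without inhibitor and -100% = no enzyme wells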
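Compounds were incubated with enzyme (final 15 nM) for 15 min at room temperature before substrate addition started the reaction. Fluorescence at 525 nm excitation, 598 nm emission was recorded immediately and after 30 minutes.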
JMJD2A Tudor = qHTS Assay for Inhibitors of JMJD2A-Tudor Domain; Lysine-specific demethylase 4A (Homo sapiens), O75164; AlphaScreen JMJD2A-Tudor / H3K4me3 peptide binding; Potency, µM (highest dose often 114 µM), for inactives: top-dose activity change, negative = inhibition, most hits filed as inhibitors; 390,000 compounds, 4.4% hits; AID 504339, 2011; further: on the % scale 0 is the no-effect control and ±100 the full control effect; nearly all actives have a fitted effect of over 50% in size
* hit, by the source's call; ! = a repeat was not active; [ ] = dose if it differs, or a comment. The call rests on the fitted dose curve; in most records, active means well fitted curve in the direction sought with a large enough effect; inconclusive means small, poorly fitted or top-dose-only effect, or another doubt; inactive means no such curve, though single readings can be large; an effect the other way counts as inactive or inconclusive. Potency means the concentration at half of the fitted maximal effect.

`COc1ccc(N2CCN(c3ncnc4c3[nH]c3ccccc34)CC2)cc1` gave G9a block 13µM*, BAZ2B block inconclusive, HP1b binding inh -13%, Sfp PPTase inh -12% and JMJD2A Tudor 50µM*.
Cc1ccc(OCC(=O)Nc2nnc(SCc3cc(=O)n4cccc(C)c4n3)s2)cc1 was read as G9a block -4%[59 µM], BAZ2B block -11%, HP1b binding inh 8% and JMJD2A Tudor inconclusive.
COc1ccc(S(=O)(=O)Nc2ccc3c(c2)N(C(C)=O)CCC3)cc1F was read as G9a block 6%[59 µM], BAZ2B block -6%, HP1b binding inh 13% and JMJD2A Tudor -11%.
Screening C/C(=C\C[Si](C)(C)C)CCC=O returned Sfp PPTase inh 63µM*.
For CCOc1cccc(-c2cc(C(=O)Nc3ccon3)c3ccccc3n2)c1 the results were G9a block 20µM*, BAZ2B block -5%, HP1b binding inh 18%, Sfp PPTase inh -5% and JMJD2A Tudor -25%.
`Cn1c(=O)c2[nH]c(Nc3ccccc3)nc2n(C)c1=O` gave G9a block 5%[59 µM], BAZ2B block 4%, HP1b binding inh 24%, Sfp PPTase inh inconclusive and JMJD2A Tudor -9%.
Cc1cc(C(=O)COC(=O)c2cccn2C)c(C)n1Cc1ccco1 was read as G9a block 18µM*, BAZ2B block 45µM*, HP1b binding inh inconclusive, Sfp PPTase inh -18% and JMJD2A Tudor 50µM*.
COc1cc(/C=C2/SC(N)=NC2=O)ccc1Oc1ccc([N+](=O)[O-])cc1[N+](=O)[O-] was read as G9a block 0%[59 µM], BAZ2B block 7%, HP1b binding inh 44%, Sfp PPTase inh -10% and JMJD2A Tudor -8%.
COc1ccc(NC(=O)Cn2c(=O)n(Cc3nc(C)no3)c(=O)c3cc4c(cc32)OCO4)cc1OC was read as G9a block -28%[59 µM], BAZ2B block -14%, HP1b binding inh 31% and JMJD2A Tudor -4%.
O=C(Nc1ccccc1Br)C1CCCN(S(=O)(=O)c2cccc3nsnc23)C1 (configuration not stated) was read as G9a block inconclusive, HP1b binding inh 4% and JMJD2A Tudor -17%.
For COc1cc2c(cc1OC)C1O[C@](CCCCN3C(=O)c4ccccc4C3=O)(C2)OC2=C1C(=O)c1ccccc1C2=O the results were BAZ2B block -2%[22.9 µM] and Sfp PPTase inh -23%.
For CCOc1ccc(CNC(=O)c2sc3nc(C)cc(C)c3c2-n2cccc2)cc1 the results were G9a block -11%[59 µM], BAZ2B block -1%, HP1b binding inh -1% and JMJD2A Tudor -26%.
COc1ccc(N2CCN(C(=O)C(=O)c3cn(CC(=O)N4CCCCCC4)c4ccccc34)CC2)cc1 was read as G9a block 71µM*, BAZ2B block inconclusive, HP1b binding inh inconclusive, Sfp PPTase inh 3% and JMJD2A Tudor inconclusive.
COc1ccc(-n2c(=O)c(-c3cccs3)nc3cncnc32)cc1 was read as G9a block -3%[0.501 µM] and Sfp PPTase inh -1%.
Screening CCOC(=O)c1ccc(CN(Cc2ccc(F)cc2)S(=O)(=O)c2cc(C(=O)Nc3ccccc3CC)ccc2F)cc1 returned G9a block 0%[59 µM], BAZ2B block 1%, HP1b binding inh 54% and JMJD2A Tudor -11%.
Screening CCNC(=S)N(Cc1cc2cc(C)ccc2[nH]c1=O)C1CCCC1 returned G9a block inconclusive, BAZ2B block inconclusive, HP1b binding inh 14%, Sfp PPTase inh 56µM* and JMJD2A Tudor -22%.
For CCn1c(C)c(C)c2cc(C(=O)Nc3cccc(Cl)c3)ccc21 the results were G9a block 79µM*, BAZ2B block -11%[57.1 µM], HP1b binding inh -8%, Sfp PPTase inh 21% and JMJD2A Tudor -31%[57.1 µM].
For COc1cccc(-c2sc3cc(OC)c(OC)cc3c2-c2ccc(OCCN3CCCCC3)cc2)c1 the results were HP1b binding inh inconclusive and JMJD2A Tudor 32µM*.
For COc1ccc(OC)c(CC(=O)Nc2ccc3c(c2)CCC3)c1 the results were G9a block 26%, BAZ2B block -6%, HP1b binding inh -7%, Sfp PPTase inh 6% and JMJD2A Tudor -22%.
Screening O=C(c1ccc2ncsc2c1)N1CCCCC1 returned G9a block -3%, BAZ2B block 3%, HP1b binding inh 44%, Sfp PPTase inh -22% and JMJD2A Tudor -11%.
For Cc1cc(C)cc(N2C(=O)c3nccnc3C2=O)c1 the results were G9a block -2%, BAZ2B block 1%, HP1b binding inh 23%, Sfp PPTase inh 9% and JMJD2A Tudor 1%.
Screening S=c1[nH]cnc2sc(-c3ccccc3)cc12 returned G9a block 35µM*, BAZ2B block -4%, HP1b binding inh 16%, Sfp PPTase inh 13% and JMJD2A Tudor -21%.
For COc1ccc(N2CCN(C(=O)CCS(=O)(=O)c3ccc(OC)cc3)CC2)cc1 the results were G9a block inconclusive, BAZ2B block 3%, HP1b binding inh 28%, Sfp PPTase inh 7% and JMJD2A Tudor -13%.
For CC1(C)CCC(=O)c2ccccc21 the results were HP1b binding inh 16% and JMJD2A Tudor 5%.
For O=C(O)COc1ccccc1/C=N/NC(=O)c1cccc(S(=O)(=O)N2CCOCC2)c1 the results were G9a block 14µM*, BAZ2B block inconclusive, HP1b binding inh 0%, Sfp PPTase inh inconclusive and JMJD2A Tudor 40µM*.
`CCc1ccc(-n2c(=O)c3cccnc3n2CC(=O)NCc2ccccc2)cc1` gave G9a block 2%[59 µM], BAZ2B block 6%, HP1b binding inh 55% and JMJD2A Tudor 0%.
CC(C)(O)C#Cc1ccc(C(=O)NCc2cccs2)s1 was read as G9a block 18%, BAZ2B block -1%, HP1b binding inh 41%, Sfp PPTase inh 14% and JMJD2A Tudor 4%.
Screening CCCOc1ccc(C(=O)NNC(=S)NC(=O)c2ccco2)cc1 returned G9a block 40µM*, BAZ2B block -12%, HP1b binding inh inconclusive, Sfp PPTase inh 3% and JMJD2A Tudor -31%.
